Inconclusive results are not listed. Where a call stands in place of a potency, no number is given. Values without a mark were called inactive. Activity calls are given as the source filed them. The call rests on the fitted dose curve; in most records, active means well fitted inhibition curve with a large enough effect; inconclusive means small, poorly fitted or top-dose-only effect; inactive means flat fitted curve, though single readings scatter.
Assays:
HEK293 = test: Cytotoxic Profiling of Annotated Libraries Using Quantitative High-Throughput Screening (AID 1296008); conditions: Five cell lines viability, CellTiter-Glo ATP luminescence, 48-72 h; max response: hits give low values
In short: (§1)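 Cells exposed to compounds for 48 or 72 hr at 37 degrees Celsius. Viability read as ATP-coupled luminescence with CellTiter-Glo after 10 min at room temperature.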

HaCat [1] = test: as above; conditions: Five cell lines viability, CellTiter-Glo ATP luminescence, 48-72 h; max response: hits give low values
In short: as §1

KB-3-1 = test: as above; conditions: Five cell lines viability, CellTiter-Glo ATP luminescence, 48-72 h; max response: hits give low values
In short: as §1

NIH3T3 = test: as above; conditions: Five cell lines viability, CellTiter-Glo ATP luminescence, 48-72 h; max response: hits give low values
In short: as §1

HACAT [2] = test: qHTS assay to identify novel small-molecules to repurpose for Merkel cell carcinoma treatment (AID 1296009); conditions: MCC and control cell lines, CellTiter-Glo viability, 72 h; series mostly up to 44.8 µM
In short: (§2)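 Dose-response viability screen; 72 hr exposure at 37 degree celsius; CellTiter-Glo added, 10 min room temperature, luminescence read; RLUs scaled between no-cell and DMSO wells.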

MKL-1 = test: as above; conditions: MCC and control cell lines, CellTiter-Glo viability, 72 h; series mostly up to 46 µM
In short: as §2

HEK293T = test: as above; conditions: MCC and control cell lines, CellTiter-Glo viability, 72 h; at 44.8 µM (top of the series) unless noted
In short: as §2
Further: nearly all actives have a fitted effect of over 60% in size.
Potency means the concentration at half of the fitted maximal effect.

How did the max response (HEK293) turn out when `CC1OC(OC2C(C)OC(OC3C(O)C(CO)OC(O[C@H]4CC[C@@]5(C)C(CC[C@]6(C)C5CC=C5C7[C@@H](C)[C@H](C)CC[C@]7(C(=O)O)CC[C@]56C(=O)O)C4(C)C)C3O)C(O)C2O)C(O)C(O)C1O` (stereo partly specified) was run?
The max response was -6.08%.

And the outcome (HaCat [1])?
The outcome was “inactive”.

And the max response (KB-3-1)?
The max response was 9.21%.

And the outcome (NIH3T3)?
Its outcome is “inactive”.

And the outcome (HACAT [2])?
Its outcome is “inactive [at 9.27 µM]”.

`O=C(O)Cc1cn(C2OCC(O)C(O)C2O[C@@H]2O[C@H](CO)[C@@H](O)[C@H](O)[C@H]2O)c2ccccc12` (stereo partly specified) was tested. Which max response (HEK293) did it give?
The max response was 0.817%.

What about the outcome (HaCat [1]) of the same compound?
The outcome was “inactive”.

And the outcome (KB-3-1)?
The outcome was “inactive”.

What about the max response (NIH3T3) of the same compound?
Its max response is 2.49%.

What about the Potency (HACAT [2]) of the same compound?
Its Potency is “inactive”.

For `Cc1ccc(N)cc1O`, which Potency (HEK293) is on record?
The Potency was 43.3 µM (active).

And the outcome (HaCat [1])?
The outcome was “inactive”.

And the max response (KB-3-1)?
The max response was -6.12%.

And the Potency (HACAT [2])?
Its Potency is “inactive”.

And the Potency (MKL-1)?
Its Potency is 6.11 µM (active).

Which outcome (HEK293) does the source give for `O=C(/C=C/c1ccccc1)OC[C@]12O[C@H]1[C@@H](O)[C@@H]1C=CO[C@@H](O[C@@H]3O[C@H](CO)[C@@H](O)[C@H](O)[C@H]3O)[C@@H]12` here?
Its outcome is “inactive”.

And the outcome (HaCat [1])?
Its outcome is “inactive”.

What about the outcome (KB-3-1) of the same compound?
Its outcome is “inactive”.

And the outcome (NIH3T3)?
Its outcome is “inactive”.

What about the Potency (HACAT [2]) of the same compound?
Its Potency is “inactive”.

And the outcome (HEK293T)?
The outcome was “inactive [at 17.4 µM]”.

What does the source list for `COc1cc2occc2c(O[C@@H]2O[C@H](CO)[C@@H](O)[C@H](O)[C@H]2O)c1CCC(=O)O`?
outcome (HEK293): inactive; max response (HaCat [1]): 2.4%; outcome (KB-3-1): inactive; max response (NIH3T3): 1.36%; outcome (HEK293T): inactive [at 17.4 µM]

For `COC(=O)CC(O)CC(O)/C=C/c1c(C)ccc2c1C(O)CC(C)C2` (stereo unspecified), which outcome (HEK293) is on record?
Its outcome is “inactive”.

And the max response (HaCat [1])?
Its max response is -0.771%.

What about the outcome (KB-3-1) of the same compound?
Its outcome is “inactive”.

What about the outcome (NIH3T3) of the same compound?
Its outcome is “inactive”.

What about the outcome (HEK293T) of the same compound?
Its outcome is “inactive”.

Which max response (HEK293) does the source give for `CC1=CC(=O)[C@]2(O[C@@H]3O[C@@H](C)[C@H](O)[C@@H](O)[C@H]3OC(=O)/C=C/c3ccccc3)C=CO[C@@H](O[C@@H]3O[C@H](CO)[C@@H](O)[C@H](O)[C@H]3O)[C@H]12` here?
Its max response is -1.41%.

What about the outcome (HaCat [1]) of the same compound?
Its outcome is “inactive”.

What about the max response (KB-3-1) of the same compound?
The max response was 8.78%.

And the outcome (NIH3T3)?
The outcome was “inactive”.

What about the Potency (HACAT [2]) of the same compound?
The Potency was “inactive”.

From PubChem BioAssay (NCATS)
